Measured values from PMC7862700, “An all-to-all approach to the identification of sequence-specific readers for epigenetic DNA modifications on cytosine”.

Columns and labels:
Test in all cases: DAPPL (digital affinity profiling via proximity ligation, sequencing); 10 mM Tris-HCl pH 7.5, 50 mM NaCl, 1 mM DTT, 4% glycerol, room temperature, 30 min; GST-TFs on glutathione beads, 16-mer random dsDNA library, 0.1% formaldehyde crosslink after washing; high values mean tight binding
FLI1 = molecular target: T1, FLI1 (Homo sapiens, UniProt Q01543 1-452); details: protein: recombinant; tags: N-terminal GST; dsDNA, one strand shown
T1 sequence: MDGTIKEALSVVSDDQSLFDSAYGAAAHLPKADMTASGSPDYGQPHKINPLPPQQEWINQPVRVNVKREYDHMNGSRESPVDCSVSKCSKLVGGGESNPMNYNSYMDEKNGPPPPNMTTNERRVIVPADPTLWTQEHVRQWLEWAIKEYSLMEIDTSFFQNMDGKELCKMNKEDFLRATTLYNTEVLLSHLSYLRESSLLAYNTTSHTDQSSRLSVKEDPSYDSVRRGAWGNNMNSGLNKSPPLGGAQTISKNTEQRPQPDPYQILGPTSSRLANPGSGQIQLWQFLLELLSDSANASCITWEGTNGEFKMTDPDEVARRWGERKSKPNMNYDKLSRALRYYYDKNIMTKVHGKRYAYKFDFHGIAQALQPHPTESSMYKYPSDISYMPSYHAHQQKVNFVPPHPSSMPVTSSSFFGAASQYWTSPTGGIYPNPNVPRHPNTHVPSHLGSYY
Summary of the method: (§1)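 Human transcription factors fused to GST were expressed in yeast, captured on glutathione beads, given DNA barcodes and pooled with a GST-only negative control. Pools were incubated with 200 nmole of a 16-mer random double-stranded DNA library in Tris/NaCl/DTT/glycerol buffer at room temperature for 30 min. They were then washed, crosslinked with 0.1% formaldehyde, proximity-ligated (BsaI/T4 ligase, 1 h, 37 °C), PCR-amplified and sequenced on an Illumina NextSeq500. Binding signal is each 6-mer's read frequency for a factor divided by its frequency for the GST control.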

ELK1 = molecular target: T2, ELK1 (Homo sapiens, UniProt P19419 1-428); details: protein: recombinant; tags: N-terminal GST; dsDNA, one strand shown
T2 sequence: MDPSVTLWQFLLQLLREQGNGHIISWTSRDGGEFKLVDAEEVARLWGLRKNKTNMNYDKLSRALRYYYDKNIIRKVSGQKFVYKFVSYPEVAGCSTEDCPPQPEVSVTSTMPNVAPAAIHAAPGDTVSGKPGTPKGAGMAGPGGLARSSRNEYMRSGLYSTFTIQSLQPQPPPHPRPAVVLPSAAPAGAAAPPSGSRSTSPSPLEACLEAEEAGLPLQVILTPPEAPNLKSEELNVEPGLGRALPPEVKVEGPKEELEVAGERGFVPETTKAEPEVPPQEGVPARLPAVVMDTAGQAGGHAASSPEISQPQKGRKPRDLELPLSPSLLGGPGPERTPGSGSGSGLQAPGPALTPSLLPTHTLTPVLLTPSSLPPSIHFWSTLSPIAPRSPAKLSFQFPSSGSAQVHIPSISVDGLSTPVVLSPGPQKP
Summary of the method: as §1

GABPA = molecular target: T3, GABPA (Homo sapiens, UniProt Q06546 1-454); details: protein: recombinant; tags: N-terminal GST; dsDNA, one strand shown
T3 sequence: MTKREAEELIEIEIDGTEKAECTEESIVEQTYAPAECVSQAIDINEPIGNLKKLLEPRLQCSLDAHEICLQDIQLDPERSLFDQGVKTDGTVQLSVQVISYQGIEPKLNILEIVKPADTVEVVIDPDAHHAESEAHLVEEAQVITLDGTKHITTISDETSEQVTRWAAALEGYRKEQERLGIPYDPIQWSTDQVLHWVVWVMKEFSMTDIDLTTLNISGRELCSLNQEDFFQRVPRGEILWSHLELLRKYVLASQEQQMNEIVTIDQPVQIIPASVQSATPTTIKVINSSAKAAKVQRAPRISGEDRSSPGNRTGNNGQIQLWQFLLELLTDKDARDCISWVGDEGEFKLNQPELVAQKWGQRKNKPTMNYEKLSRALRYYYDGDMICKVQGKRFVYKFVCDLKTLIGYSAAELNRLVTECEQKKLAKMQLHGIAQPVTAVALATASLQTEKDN
Summary of the method: as §1

ERG = molecular target: T4, ERG (Homo sapiens, UniProt P11308 1-479); details: protein: recombinant; tags: N-terminal GST; dsDNA, one strand shown
T4 sequence: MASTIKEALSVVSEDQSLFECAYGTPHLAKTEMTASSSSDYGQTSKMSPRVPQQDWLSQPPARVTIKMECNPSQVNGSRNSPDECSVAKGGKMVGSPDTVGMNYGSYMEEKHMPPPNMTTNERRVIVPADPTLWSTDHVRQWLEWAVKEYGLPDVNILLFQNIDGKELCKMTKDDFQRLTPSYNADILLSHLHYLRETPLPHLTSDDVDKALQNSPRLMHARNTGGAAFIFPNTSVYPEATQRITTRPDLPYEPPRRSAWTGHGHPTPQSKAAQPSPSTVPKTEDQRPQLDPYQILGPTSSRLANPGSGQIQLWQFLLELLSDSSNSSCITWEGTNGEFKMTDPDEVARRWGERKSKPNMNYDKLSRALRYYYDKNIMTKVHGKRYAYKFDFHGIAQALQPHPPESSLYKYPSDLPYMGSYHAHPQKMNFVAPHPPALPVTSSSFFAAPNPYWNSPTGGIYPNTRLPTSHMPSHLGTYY
Summary of the method: as §1

ELF1 = ELF1 (Homo sapiens, UniProt P32519 1-619); details: protein: recombinant; tags: N-terminal GST; dsDNA, one strand shown
Sequence of ELF1 (P32519 whole entry): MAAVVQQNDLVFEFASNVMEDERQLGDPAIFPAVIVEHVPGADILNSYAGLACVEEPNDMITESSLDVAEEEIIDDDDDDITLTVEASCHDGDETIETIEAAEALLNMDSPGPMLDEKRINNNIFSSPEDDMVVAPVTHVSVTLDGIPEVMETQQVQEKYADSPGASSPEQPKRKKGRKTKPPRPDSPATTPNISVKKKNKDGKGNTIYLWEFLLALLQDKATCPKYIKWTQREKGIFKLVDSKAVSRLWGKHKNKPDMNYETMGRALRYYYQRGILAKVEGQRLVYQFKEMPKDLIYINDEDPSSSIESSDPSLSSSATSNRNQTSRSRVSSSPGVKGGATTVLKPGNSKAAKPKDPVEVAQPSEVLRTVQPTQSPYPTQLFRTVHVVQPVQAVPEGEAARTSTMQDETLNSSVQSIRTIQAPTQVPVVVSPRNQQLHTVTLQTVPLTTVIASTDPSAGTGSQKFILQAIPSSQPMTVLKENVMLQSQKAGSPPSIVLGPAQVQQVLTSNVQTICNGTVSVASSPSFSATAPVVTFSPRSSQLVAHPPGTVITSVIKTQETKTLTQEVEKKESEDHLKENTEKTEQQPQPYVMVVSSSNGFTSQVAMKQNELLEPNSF
Summary of the method: as §1

EHF = molecular target: T5, EHF (Homo sapiens, UniProt Q9NZC4 1-300); details: protein: recombinant; tags: N-terminal GST; dsDNA, one strand shown
T5 sequence: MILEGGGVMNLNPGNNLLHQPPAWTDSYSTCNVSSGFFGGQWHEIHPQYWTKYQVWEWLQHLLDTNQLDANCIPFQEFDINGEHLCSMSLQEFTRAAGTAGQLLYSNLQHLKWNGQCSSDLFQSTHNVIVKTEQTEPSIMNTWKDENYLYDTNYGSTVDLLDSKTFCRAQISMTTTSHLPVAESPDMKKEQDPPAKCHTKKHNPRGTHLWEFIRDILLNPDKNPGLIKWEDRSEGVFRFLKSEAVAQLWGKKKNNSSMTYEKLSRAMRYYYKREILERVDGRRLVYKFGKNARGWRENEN
Summary of the method: as §1

SPI1 = SPI1 (Homo sapiens, UniProt P17947 1-270); details: protein: recombinant; tags: N-terminal GST; dsDNA, one strand shown
Summary of the method: as §1

SPIB = SPIB (Homo sapiens, UniProt Q01892 1-262); details: protein: recombinant; tags: N-terminal GST; dsDNA, one strand shown
Sequence of SPIB (Q01892 whole entry): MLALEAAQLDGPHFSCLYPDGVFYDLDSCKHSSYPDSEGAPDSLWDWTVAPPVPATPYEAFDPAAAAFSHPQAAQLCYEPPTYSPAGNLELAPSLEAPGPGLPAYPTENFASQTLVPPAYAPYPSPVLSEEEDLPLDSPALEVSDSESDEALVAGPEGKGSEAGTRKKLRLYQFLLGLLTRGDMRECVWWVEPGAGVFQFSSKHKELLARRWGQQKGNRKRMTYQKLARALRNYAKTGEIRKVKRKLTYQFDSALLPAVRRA
Summary of the method: as §1

ELK3 = molecular target: T6, ELK3 (Homo sapiens, UniProt P41970 1-407); details: protein: recombinant; tags: N-terminal GST; dsDNA, one strand shown
T6 sequence: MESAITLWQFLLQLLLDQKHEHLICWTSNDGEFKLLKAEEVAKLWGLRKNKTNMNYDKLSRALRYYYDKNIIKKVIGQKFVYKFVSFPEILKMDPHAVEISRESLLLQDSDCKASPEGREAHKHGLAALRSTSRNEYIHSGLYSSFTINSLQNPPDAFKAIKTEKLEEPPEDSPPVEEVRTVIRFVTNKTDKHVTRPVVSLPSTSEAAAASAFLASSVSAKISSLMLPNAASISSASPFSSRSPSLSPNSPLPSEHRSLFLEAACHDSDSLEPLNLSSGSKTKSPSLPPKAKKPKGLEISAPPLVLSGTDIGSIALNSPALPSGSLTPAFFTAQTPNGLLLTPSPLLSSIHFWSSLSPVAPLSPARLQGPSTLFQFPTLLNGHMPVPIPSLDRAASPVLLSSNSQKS
Summary of the method: as §1

FEV = molecular target: T7, FEV (Homo sapiens, UniProt Q99581 1-238); details: protein: recombinant; tags: N-terminal GST; dsDNA, one strand shown
T7 sequence: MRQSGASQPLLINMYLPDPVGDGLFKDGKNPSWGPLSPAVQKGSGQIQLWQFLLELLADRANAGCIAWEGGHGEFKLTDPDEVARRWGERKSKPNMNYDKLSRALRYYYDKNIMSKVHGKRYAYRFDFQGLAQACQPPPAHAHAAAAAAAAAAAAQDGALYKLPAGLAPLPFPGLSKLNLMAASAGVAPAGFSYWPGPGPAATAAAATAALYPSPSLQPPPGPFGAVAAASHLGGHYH
Summary of the method: as §1

ETV5 = ETV5 (Homo sapiens, UniProt P41161 1-510); details: protein: recombinant; tags: N-terminal GST; dsDNA, one strand shown
Sequence of ETV5 (P41161 whole entry): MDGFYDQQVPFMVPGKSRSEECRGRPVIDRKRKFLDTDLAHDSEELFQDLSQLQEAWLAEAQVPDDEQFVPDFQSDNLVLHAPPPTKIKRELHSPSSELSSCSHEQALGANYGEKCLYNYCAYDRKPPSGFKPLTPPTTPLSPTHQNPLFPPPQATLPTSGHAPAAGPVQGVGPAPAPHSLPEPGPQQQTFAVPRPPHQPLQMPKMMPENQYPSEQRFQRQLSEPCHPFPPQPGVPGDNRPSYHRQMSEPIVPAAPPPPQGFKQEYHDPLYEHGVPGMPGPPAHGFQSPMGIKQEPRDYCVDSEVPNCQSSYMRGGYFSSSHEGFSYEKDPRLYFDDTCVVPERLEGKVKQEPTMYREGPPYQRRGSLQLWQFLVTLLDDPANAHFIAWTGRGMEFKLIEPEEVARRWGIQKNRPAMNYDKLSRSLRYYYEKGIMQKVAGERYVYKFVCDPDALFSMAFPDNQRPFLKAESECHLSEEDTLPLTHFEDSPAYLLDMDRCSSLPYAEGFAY
Summary of the method: as §1

HSF1 = HSF1 (Homo sapiens, UniProt Q00613 1-529); details: protein: recombinant; tags: N-terminal GST; chain copies: 3; dsDNA, one strand shown
Sequence of HSF1 (Q00613 whole entry): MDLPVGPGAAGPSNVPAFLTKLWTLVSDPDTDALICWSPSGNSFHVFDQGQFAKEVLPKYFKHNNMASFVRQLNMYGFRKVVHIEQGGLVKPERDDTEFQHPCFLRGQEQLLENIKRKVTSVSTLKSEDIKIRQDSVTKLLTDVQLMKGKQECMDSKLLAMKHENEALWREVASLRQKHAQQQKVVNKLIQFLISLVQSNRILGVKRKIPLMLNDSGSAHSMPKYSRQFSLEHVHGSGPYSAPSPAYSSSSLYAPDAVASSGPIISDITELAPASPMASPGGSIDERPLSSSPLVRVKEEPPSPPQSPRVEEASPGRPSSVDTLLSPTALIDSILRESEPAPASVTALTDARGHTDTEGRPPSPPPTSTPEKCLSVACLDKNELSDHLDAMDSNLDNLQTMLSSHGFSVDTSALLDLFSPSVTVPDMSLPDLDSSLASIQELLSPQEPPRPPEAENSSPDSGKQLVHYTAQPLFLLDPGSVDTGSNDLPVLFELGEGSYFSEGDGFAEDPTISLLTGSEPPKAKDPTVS
Summary of the method: as §1

SPIC = molecular target: T8, SPIC (Homo sapiens, UniProt Q8N5J4 1-248); details: protein: recombinant; tags: N-terminal GST; dsDNA, one strand shown
T8 sequence: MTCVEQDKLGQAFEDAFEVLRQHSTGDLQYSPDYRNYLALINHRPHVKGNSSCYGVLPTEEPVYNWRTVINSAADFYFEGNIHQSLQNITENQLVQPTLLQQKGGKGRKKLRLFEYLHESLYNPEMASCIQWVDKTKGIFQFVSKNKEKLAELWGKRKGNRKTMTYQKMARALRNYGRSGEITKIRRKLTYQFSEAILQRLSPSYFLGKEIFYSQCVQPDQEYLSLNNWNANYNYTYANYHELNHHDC
Summary of the method: as §1

ELF4 = ELF4 (Homo sapiens, UniProt Q99607 1-663); details: protein: recombinant; tags: N-terminal GST; dsDNA, one strand shown
Sequence of ELF4 (Q99607 whole entry): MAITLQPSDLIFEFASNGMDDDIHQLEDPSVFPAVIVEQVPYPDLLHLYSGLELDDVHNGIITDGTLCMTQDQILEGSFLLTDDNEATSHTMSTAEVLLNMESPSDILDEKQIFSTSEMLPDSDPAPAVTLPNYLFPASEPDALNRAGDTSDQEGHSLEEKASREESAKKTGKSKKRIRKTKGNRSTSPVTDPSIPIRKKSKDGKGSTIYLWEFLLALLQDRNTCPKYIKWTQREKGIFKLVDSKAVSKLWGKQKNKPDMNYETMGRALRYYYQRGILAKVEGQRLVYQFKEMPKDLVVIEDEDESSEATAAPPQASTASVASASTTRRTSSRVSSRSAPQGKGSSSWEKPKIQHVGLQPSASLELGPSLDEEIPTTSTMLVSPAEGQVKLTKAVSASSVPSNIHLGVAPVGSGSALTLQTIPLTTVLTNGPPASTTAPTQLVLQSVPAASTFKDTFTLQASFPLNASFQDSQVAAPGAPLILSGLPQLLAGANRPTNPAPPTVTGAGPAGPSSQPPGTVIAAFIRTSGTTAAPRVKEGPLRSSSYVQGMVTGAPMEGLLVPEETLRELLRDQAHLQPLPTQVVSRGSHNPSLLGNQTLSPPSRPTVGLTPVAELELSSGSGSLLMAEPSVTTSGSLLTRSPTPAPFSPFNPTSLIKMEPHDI
Summary of the method: as §1

ELK4 = molecular target: T9, ELK4 (Homo sapiens, UniProt P28324-2 1-405); details: protein: recombinant; tags: N-terminal GST; dsDNA, one strand shown
T9 sequence: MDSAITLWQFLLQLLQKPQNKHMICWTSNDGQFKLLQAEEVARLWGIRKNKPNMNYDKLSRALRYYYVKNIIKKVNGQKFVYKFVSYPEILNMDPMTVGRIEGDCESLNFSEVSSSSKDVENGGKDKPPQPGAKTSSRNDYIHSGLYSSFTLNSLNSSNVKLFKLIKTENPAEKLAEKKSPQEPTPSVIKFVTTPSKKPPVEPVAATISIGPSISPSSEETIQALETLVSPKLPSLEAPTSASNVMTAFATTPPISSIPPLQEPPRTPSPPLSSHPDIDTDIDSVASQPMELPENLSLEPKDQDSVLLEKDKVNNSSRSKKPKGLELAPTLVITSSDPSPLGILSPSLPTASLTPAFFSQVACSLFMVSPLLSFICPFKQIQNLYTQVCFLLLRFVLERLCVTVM
Summary of the method: as §1

ETV2 = molecular target: T10, ETV2 (Homo sapiens, UniProt O00321 1-342); details: protein: recombinant; tags: N-terminal GST; dsDNA, one strand shown
T10 sequence: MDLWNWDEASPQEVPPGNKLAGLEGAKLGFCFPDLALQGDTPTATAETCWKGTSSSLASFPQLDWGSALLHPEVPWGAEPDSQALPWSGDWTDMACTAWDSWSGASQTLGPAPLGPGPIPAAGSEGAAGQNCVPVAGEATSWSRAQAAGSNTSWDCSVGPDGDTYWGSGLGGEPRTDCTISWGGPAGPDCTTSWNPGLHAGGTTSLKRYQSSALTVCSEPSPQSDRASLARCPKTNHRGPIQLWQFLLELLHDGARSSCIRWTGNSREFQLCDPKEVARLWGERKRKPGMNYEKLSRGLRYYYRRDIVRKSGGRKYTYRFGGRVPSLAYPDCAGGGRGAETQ
Summary of the method: as §1

ELF3 = molecular target: T11, ELF3 (Homo sapiens, UniProt P78545 1-371); details: protein: recombinant; tags: N-terminal GST; dsDNA, one strand shown
T11 sequence: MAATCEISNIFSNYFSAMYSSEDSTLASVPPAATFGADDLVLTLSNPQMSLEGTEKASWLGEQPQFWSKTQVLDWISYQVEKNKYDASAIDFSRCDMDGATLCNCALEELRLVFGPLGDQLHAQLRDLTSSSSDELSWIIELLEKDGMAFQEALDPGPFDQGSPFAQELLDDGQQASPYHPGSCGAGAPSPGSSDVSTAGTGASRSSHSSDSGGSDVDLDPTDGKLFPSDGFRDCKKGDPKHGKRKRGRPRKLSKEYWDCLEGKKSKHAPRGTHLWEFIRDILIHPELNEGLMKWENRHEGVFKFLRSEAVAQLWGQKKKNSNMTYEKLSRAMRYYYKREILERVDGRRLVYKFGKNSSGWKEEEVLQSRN
Summary of the method: as §1

CRX = CRX (Homo sapiens, UniProt O43186 1-299); details: protein: recombinant; tags: N-terminal GST; dsDNA, one strand shown
Sequence of CRX (O43186 whole entry): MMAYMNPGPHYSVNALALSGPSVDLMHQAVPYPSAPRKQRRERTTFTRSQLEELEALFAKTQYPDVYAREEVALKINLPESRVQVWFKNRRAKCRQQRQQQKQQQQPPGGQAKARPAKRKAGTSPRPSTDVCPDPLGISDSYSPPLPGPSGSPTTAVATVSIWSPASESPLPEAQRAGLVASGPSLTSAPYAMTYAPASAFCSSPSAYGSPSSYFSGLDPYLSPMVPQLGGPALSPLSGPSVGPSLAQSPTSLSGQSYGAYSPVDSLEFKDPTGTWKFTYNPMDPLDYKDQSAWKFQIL
Summary of the method: as §1

ETV1 = ETV1 (Homo sapiens, UniProt P50549 1-477); details: protein: recombinant; tags: N-terminal GST; dsDNA, one strand shown
Sequence of ETV1 (P50549 whole entry): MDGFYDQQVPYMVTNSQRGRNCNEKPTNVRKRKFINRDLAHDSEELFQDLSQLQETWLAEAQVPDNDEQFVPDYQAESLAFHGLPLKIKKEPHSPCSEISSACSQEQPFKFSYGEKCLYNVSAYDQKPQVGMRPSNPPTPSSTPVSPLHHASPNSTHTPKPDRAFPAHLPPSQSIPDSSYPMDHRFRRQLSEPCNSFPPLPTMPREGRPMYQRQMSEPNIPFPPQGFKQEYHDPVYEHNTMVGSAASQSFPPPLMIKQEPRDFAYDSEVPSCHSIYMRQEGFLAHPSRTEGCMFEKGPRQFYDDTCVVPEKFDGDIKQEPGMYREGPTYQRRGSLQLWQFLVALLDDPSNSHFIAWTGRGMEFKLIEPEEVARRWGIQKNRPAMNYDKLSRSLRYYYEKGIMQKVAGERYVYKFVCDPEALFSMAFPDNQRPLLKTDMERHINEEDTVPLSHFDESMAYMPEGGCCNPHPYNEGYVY
Summary of the method: as §1

CCACTA
binding signal (FLI1): 1.1 fold enrichment (6-mer frequency, TF over GST control)
binding signal (ELK1): 1.14 fold enrichment (6-mer frequency, TF over GST control)
binding signal (GABPA): 1.14 fold enrichment (6-mer frequency, TF over GST control)
binding signal (ERG): 1.08 fold enrichment (6-mer frequency, TF over GST control)
binding signal (ELF1): 1.13 fold enrichment (6-mer frequency, TF over GST control)
binding signal (EHF): 1.06 fold enrichment (6-mer frequency, TF over GST control)
binding signal (SPI1): 1.04 fold enrichment (6-mer frequency, TF over GST control)
binding signal (SPIB): 1.04 fold enrichment (6-mer frequency, TF over GST control)
binding signal (ELK3): 1.22 fold enrichment (6-mer frequency, TF over GST control)
binding signal (FEV): 1.08 fold enrichment (6-mer frequency, TF over GST control)
binding signal (ETV5): 1.12 fold enrichment (6-mer frequency, TF over GST control)
binding signal (HSF1): 1.08 fold enrichment (6-mer frequency, TF over GST control)
binding signal (SPIC): 1.11 fold enrichment (6-mer frequency, TF over GST control)
binding signal (ELF4): 1.11 fold enrichment (6-mer frequency, TF over GST control)
binding signal (ELK4): 1.06 fold enrichment (6-mer frequency, TF over GST control)
binding signal (ETV2): 1.14 fold enrichment (6-mer frequency, TF over GST control)
binding signal (ELF3): 1.1 fold enrichment (6-mer frequency, TF over GST control)
binding signal (CRX): 1.12 fold enrichment (6-mer frequency, TF over GST control)
binding signal (ETV1): 1.03 fold enrichment (6-mer frequency, TF over GST control)
